2 compounds from the supplement of paper PMC11732987, “Enantioselective OTUD7B fragment discovery through chemoproteomics screening and high-throughput optimisation” (Communications Chemistry, 2025) can be followed below.

Common to all, as to test: log2 ratio of Biotin-Ahx-Ub-VS probe labelling (fragment/DMSO); higher = less target engagement (more negative = stronger competition), active = hit call of the paper (q ≤ 0.05, log2 ratio ≤ -1)
Holding throughout (details): compound concentration: 200 uM; treatment time: 3 h

The target in one test is T1, USP42 (UniProt Q9H9J4).
T1 sequence (whole entry): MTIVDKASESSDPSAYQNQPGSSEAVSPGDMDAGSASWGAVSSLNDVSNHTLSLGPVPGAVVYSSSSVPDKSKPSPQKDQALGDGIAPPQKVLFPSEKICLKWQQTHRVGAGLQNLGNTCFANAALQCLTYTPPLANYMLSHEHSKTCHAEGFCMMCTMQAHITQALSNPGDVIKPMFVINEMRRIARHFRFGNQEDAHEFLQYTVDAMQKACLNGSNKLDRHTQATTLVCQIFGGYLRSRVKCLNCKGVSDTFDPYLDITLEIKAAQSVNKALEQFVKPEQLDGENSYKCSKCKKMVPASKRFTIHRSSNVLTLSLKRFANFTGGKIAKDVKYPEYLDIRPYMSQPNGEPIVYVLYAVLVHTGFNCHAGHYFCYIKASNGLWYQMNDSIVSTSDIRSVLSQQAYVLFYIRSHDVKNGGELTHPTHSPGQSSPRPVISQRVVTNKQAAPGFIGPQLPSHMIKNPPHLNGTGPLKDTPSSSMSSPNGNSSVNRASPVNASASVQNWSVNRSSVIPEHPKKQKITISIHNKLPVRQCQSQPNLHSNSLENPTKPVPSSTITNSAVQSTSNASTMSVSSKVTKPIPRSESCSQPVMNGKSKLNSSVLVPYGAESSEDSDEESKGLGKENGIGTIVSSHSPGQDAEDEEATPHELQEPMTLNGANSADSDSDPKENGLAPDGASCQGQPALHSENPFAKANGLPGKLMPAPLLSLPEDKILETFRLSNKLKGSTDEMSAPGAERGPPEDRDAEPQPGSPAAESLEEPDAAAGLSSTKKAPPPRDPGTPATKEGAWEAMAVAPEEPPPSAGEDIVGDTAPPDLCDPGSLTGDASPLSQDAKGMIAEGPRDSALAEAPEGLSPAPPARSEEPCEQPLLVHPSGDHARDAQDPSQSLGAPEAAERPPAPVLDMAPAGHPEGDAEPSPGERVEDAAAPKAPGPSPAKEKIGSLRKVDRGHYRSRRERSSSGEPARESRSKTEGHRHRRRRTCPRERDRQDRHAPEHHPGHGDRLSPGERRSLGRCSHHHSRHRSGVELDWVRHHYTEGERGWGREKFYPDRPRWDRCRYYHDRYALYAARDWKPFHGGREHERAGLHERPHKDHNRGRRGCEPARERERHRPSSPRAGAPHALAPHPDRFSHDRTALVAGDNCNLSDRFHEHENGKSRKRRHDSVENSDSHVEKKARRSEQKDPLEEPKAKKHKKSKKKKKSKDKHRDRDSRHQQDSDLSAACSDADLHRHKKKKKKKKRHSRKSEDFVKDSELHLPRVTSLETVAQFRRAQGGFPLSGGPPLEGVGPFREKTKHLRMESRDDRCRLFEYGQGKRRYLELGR
The essentials:
(§1)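 Each value is an average log2 ratio of fragment to vehicle, tested by unpaired t-test. The underlying Spectronaut label-free quantities were global-median-normalised, and only proteins with ≥2 unique peptides were included. Triplicate HEK293T lysate samples (495 µg) were exposed to fragment at 200 µM or vehicle for 3 h, then to Biotin-Ahx-Ub-VS at 0.5 µM final for 1 h, before NeutrAvidin enrichment of labelled DUBs, LysC and trypsin digestion, and diaPASEF LC-MS/MS.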

Another test addresses USP46 (UniProt P62068). The essentials: as §1
The target in a further test is T2, USP47 (UniProt Q96K76).
T2 sequence (whole entry): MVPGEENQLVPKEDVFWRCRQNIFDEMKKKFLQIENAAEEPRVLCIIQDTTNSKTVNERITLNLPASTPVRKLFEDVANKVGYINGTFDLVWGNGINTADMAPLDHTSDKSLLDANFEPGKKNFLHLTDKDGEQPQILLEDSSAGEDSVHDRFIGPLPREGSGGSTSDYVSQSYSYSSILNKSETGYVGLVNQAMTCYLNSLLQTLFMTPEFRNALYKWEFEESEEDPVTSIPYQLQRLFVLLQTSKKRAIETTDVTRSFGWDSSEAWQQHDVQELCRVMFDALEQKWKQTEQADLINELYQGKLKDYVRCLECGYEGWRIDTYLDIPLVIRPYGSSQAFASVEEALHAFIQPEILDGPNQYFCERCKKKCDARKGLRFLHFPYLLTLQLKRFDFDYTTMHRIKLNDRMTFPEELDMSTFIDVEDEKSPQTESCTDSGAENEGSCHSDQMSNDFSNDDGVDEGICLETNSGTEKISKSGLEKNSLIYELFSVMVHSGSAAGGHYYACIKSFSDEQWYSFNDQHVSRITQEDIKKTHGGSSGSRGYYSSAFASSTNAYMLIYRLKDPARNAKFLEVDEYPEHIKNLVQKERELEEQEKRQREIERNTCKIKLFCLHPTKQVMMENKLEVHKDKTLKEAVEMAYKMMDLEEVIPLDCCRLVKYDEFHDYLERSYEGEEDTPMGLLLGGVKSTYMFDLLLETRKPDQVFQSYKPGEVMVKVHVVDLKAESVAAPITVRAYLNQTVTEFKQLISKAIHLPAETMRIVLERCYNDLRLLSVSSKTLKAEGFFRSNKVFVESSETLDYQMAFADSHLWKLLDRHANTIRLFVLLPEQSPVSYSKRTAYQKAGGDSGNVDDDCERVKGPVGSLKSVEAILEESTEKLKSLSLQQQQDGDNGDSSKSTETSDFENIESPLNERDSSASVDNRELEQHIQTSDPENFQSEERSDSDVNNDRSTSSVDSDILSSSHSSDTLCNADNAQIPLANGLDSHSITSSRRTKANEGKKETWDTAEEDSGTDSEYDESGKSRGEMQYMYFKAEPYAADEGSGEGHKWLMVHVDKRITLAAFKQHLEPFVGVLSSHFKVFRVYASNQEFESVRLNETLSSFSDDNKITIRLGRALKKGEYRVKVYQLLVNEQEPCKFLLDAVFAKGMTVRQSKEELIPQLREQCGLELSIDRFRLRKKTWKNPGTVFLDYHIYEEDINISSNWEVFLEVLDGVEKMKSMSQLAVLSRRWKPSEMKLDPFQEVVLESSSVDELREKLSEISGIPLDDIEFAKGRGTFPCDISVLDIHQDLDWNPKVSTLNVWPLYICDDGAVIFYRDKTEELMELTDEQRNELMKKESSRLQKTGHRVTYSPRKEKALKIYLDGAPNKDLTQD
The essentials:
as §1

In the next test the target is T3, USP48 (UniProt Q86UV5).
T3 sequence (whole entry): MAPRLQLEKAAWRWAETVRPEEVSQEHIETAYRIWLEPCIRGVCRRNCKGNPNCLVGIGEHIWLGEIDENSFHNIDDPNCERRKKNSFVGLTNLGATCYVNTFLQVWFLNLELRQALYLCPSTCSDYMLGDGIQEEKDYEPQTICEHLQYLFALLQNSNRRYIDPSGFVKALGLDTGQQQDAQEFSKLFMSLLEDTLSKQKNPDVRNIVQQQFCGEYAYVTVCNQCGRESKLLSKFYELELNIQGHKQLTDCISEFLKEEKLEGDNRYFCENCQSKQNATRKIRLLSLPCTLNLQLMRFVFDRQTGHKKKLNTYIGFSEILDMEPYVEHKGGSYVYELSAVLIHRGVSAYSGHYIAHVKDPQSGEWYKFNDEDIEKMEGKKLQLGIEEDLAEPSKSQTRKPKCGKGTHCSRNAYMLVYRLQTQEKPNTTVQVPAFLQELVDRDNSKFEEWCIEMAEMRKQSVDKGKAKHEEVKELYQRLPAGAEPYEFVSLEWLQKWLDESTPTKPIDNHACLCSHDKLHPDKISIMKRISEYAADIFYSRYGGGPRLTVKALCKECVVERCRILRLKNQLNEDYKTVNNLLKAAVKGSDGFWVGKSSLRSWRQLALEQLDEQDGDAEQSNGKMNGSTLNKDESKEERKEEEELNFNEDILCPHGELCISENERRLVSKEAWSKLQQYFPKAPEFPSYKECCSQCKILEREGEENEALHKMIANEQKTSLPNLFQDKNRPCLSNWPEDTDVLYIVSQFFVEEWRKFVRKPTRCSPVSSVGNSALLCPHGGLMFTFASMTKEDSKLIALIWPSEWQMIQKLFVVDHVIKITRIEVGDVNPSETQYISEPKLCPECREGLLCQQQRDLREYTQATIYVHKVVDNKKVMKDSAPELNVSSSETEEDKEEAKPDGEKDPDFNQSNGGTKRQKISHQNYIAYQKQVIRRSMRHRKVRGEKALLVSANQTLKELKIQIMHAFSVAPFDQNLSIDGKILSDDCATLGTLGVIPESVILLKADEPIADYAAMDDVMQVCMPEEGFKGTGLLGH
In outline: as §1

Another test concerns the target T4, USP5 (UniProt P45974).
T4 sequence (whole entry): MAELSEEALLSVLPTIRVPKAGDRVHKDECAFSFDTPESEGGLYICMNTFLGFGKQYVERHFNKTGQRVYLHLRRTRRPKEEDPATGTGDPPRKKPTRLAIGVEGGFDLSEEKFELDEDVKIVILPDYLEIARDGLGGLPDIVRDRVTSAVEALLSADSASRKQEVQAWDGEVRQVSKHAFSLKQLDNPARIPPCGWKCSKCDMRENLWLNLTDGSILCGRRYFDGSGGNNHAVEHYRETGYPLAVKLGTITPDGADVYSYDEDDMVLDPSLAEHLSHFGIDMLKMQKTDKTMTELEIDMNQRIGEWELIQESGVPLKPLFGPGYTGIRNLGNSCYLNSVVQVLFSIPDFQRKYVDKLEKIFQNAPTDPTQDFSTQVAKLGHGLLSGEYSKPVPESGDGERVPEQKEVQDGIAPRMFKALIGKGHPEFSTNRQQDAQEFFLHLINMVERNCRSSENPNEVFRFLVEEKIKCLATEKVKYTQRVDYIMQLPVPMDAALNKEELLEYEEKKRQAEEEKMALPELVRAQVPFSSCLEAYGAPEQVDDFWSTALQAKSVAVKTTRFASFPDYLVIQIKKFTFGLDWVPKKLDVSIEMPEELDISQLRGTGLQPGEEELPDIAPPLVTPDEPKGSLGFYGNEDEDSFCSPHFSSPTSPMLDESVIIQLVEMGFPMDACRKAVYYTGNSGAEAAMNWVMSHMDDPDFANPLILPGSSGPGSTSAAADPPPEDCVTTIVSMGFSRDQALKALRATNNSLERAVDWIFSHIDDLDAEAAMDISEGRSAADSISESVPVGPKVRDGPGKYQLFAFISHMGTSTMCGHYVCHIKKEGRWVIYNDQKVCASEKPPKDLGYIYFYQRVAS
In outline:
as §1

Another test has as its target USP54 (UniProt Q70EL1). In outline: as §1
For another test, the target named is USP7 (UniProt Q93009). The essentials:
as §1

The target in the next test is T5, USP8 (UniProt P40818).
T5 sequence (whole entry): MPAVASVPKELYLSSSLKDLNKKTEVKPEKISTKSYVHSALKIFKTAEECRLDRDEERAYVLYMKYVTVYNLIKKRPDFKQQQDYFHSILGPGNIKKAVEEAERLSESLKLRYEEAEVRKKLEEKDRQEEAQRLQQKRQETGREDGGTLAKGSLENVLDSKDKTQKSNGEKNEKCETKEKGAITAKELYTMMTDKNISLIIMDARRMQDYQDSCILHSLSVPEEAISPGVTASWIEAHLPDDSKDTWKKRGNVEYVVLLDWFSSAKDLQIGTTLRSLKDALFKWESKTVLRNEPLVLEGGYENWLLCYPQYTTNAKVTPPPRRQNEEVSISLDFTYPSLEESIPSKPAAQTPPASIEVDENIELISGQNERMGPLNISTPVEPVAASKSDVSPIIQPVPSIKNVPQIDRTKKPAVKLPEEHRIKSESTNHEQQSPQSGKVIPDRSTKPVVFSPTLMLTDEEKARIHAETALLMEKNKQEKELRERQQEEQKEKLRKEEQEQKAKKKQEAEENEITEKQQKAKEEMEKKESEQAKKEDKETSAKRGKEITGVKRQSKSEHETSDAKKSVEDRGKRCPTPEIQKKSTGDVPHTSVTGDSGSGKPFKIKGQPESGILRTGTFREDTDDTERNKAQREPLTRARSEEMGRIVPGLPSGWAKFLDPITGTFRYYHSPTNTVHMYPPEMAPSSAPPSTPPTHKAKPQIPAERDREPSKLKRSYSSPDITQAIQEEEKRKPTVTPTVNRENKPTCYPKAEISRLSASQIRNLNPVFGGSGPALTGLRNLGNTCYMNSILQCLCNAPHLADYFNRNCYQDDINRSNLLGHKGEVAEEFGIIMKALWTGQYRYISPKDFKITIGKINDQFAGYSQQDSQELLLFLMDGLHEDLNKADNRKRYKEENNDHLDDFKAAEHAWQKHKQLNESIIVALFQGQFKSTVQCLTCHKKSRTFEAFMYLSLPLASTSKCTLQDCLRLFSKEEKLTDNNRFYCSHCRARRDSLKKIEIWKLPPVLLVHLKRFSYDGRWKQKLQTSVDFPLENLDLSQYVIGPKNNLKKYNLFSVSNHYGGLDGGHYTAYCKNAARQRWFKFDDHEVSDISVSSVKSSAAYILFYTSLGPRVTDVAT
The essentials: as §1

The target of another test is USP9X (UniProt Q93008). In outline:
as §1

The target in a further test is UniProt O00487. The essentials:
as §1

A number with no mark means an inactive call.

Sequence of UniProt O00487 (O00487 whole entry): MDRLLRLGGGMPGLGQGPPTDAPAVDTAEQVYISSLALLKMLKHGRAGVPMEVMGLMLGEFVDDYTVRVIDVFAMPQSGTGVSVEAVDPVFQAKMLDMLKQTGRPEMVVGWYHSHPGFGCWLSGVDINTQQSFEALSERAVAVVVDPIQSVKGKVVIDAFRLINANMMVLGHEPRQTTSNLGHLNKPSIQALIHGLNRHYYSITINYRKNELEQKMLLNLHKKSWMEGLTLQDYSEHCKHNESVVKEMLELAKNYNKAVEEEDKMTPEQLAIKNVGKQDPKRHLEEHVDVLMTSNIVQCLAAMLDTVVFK
Sequence of USP54 (Q70EL1 whole entry): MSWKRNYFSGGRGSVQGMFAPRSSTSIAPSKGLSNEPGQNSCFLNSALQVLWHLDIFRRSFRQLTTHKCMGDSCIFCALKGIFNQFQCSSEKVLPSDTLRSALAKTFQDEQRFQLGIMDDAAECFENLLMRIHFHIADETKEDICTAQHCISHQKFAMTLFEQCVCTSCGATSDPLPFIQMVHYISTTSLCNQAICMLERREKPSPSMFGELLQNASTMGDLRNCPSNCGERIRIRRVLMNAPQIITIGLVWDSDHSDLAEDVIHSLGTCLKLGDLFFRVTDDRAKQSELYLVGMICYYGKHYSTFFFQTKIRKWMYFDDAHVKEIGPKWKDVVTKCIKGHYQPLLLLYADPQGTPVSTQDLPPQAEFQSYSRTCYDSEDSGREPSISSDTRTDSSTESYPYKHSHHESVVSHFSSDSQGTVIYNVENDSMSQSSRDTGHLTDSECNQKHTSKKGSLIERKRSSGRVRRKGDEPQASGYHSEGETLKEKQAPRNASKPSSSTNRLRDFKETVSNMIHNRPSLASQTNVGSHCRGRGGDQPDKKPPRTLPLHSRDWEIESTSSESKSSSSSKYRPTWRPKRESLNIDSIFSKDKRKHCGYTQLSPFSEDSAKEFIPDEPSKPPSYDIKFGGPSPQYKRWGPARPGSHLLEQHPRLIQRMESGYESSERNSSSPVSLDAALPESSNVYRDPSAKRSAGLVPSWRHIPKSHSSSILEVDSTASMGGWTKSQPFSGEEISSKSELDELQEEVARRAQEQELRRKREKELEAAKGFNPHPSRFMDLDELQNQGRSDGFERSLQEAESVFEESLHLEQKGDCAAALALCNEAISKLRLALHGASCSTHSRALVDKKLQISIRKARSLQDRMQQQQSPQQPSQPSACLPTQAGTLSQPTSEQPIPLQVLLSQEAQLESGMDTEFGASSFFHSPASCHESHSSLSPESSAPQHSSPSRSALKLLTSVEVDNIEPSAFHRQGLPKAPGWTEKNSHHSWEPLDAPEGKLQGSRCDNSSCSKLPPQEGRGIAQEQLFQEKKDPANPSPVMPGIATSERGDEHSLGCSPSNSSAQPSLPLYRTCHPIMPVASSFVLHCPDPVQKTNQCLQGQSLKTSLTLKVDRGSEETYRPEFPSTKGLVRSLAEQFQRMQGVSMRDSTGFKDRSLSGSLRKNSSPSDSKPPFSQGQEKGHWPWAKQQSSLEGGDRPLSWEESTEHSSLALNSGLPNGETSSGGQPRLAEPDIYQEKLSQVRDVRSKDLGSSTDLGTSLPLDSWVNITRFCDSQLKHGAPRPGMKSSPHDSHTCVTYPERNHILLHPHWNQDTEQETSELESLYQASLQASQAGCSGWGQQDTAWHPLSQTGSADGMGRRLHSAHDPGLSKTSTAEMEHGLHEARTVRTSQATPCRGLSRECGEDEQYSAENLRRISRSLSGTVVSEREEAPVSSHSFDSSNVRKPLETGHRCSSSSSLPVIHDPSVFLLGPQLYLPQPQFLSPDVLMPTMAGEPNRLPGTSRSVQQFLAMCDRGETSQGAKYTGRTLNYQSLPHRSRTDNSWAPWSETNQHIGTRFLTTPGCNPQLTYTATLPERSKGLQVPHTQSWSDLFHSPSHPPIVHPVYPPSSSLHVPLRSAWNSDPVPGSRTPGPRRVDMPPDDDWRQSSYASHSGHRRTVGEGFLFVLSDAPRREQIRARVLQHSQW
Sequence of USP9X (Q93008 whole entry): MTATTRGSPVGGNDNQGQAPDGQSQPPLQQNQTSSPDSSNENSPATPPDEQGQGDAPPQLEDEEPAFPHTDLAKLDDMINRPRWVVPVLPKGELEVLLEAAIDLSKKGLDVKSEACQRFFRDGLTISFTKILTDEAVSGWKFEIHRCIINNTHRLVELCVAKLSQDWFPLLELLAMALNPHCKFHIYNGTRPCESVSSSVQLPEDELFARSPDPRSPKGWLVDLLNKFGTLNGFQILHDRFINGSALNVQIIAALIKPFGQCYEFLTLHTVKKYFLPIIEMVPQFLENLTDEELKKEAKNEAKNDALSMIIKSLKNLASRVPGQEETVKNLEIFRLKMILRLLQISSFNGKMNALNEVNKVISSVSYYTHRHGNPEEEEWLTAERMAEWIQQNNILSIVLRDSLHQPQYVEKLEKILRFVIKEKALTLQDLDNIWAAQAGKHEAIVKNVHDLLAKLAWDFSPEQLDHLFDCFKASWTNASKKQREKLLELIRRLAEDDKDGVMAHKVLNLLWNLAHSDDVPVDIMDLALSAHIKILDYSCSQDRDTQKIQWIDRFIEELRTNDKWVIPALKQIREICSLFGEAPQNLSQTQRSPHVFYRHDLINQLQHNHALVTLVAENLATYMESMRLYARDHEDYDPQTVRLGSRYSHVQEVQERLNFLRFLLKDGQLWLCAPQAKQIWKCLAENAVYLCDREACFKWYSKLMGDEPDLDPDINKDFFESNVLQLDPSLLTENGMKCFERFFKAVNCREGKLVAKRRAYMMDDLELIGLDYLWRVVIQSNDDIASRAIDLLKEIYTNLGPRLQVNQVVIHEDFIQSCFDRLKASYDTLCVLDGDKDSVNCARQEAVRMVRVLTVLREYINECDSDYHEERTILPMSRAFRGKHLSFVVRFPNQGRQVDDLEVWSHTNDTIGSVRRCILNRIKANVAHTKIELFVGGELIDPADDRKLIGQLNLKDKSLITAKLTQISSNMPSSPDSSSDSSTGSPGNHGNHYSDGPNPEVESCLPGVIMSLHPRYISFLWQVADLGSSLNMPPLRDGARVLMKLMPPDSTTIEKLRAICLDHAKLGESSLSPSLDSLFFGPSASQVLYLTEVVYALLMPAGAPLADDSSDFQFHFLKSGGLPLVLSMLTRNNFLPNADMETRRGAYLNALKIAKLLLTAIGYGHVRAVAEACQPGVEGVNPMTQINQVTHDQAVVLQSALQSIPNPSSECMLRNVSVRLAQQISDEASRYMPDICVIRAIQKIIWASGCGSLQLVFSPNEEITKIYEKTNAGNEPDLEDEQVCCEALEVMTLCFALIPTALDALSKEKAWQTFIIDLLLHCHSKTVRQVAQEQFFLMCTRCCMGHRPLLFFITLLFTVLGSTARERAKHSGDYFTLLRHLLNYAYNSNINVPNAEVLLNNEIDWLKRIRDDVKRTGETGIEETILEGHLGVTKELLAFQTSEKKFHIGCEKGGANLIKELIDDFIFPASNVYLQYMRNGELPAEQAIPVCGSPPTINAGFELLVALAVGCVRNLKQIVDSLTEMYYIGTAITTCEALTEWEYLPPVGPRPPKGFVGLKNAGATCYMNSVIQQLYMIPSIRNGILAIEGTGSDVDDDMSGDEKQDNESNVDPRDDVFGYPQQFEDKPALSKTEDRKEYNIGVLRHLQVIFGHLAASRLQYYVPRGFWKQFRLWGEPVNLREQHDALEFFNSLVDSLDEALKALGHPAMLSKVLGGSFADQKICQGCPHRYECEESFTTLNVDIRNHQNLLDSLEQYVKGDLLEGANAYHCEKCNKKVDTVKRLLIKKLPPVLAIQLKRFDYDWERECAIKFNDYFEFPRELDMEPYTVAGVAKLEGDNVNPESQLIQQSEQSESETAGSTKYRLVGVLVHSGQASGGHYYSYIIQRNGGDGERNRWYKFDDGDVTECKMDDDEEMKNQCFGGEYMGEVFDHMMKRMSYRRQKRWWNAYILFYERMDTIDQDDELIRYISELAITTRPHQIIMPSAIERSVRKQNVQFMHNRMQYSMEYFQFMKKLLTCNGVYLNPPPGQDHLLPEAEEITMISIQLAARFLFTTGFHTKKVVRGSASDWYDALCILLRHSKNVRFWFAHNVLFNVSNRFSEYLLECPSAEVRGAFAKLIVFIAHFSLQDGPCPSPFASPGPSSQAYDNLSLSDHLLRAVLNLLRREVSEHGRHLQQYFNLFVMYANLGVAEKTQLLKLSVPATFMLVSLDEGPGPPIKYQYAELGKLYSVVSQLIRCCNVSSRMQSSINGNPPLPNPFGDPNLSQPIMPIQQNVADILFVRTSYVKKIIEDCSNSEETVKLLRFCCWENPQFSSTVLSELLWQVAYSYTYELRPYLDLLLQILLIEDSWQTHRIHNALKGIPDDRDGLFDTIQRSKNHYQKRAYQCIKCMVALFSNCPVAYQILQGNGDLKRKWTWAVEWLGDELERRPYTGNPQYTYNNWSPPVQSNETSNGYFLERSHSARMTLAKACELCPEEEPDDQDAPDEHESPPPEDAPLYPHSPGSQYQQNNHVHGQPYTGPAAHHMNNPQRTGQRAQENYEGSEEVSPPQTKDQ
Sequence of USP46 (P62068 whole entry): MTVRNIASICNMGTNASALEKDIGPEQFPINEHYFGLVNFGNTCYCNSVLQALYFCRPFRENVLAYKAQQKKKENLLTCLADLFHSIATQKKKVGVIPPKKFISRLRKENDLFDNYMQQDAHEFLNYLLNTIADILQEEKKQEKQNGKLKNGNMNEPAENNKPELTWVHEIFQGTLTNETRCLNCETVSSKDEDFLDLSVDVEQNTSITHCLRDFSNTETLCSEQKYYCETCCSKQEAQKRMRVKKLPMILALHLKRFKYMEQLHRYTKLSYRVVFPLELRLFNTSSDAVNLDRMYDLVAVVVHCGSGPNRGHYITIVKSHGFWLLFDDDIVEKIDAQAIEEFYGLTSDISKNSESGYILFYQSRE

Consider `CC1Cc2ccccc2N1C(=O)CCl` (stereo not given), for which the “log2 ratio of Biotin-Ahx-Ub-VS probe labelling” value (shortened to “log2 ratio”) with USP42 was -0.0391; in the test with USP46, -0.226; with USP47 it was -0.675; with USP48, -0.686; with USP5 it was 0.363; in the test with USP54, 0.538. The “log2 ratio” value is -1.33 (active) with USP7, -0.238 with USP8, -0.267 with USP9X and -0.194 in the test with UniProt O00487.
On to `Cc1n[nH]c2c1CN(C(=O)CCl)CC2`, for which the “log2 ratio” value in the test with USP42 is 0.421; in the test with USP46, -0.91; with USP47, -1.08 (active); with USP48, -0.779; in the test with USP5 it was -0.67; with USP54, 0.337. Also, the “log2 ratio” value with USP7 was -0.758; with USP8, -1.11 (active); with USP9X, -0.85; with UniProt O00487, -0.184.
